Assay in all cases: DAPPL (digital affinity profiling via proximity ligation, sequencing); 10 mM Tris-HCl pH 7.5, 50 mM NaCl, 1 mM DTT, 4% glycerol, room temperature, 30 min; GST-TFs on glutathione beads, 16-mer random dsDNA library, 0.1% formaldehyde crosslink after washing; high values mean tight binding
What all share (conditions): protein: recombinant; tags: N-terminal GST; dsDNA, one strand shown

One assay concerns the target T1, ELK1 (Homo sapiens, UniProt P19419 1-428).
T1 sequence: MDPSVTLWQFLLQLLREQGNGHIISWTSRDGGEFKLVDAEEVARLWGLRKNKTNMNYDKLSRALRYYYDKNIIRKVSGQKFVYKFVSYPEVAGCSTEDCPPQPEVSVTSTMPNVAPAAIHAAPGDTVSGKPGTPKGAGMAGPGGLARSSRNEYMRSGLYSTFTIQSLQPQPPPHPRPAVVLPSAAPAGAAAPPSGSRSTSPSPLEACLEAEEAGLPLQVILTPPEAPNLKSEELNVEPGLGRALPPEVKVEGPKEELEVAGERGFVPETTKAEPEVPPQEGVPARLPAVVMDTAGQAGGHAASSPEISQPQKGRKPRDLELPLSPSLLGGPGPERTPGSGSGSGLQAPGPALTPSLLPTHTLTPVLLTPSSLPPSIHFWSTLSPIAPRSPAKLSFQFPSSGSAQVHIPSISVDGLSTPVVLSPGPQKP
In short, it runs like this:
(§1)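 Each value of binding signal is a hexamer's read frequency for a factor divided by the same hexamer's frequency in the tag-only sample. Barcoded, bead-captured GST fusions of human transcription factors made in yeast were pooled with that sample and incubated with 200 nmole of a random double-stranded 16-mer DNA library in Tris/NaCl/DTT/glycerol buffer at room temperature for 30 min. Washing, 0.1% formaldehyde crosslinking, proximity ligation, PCR and Illumina NextSeq500 sequencing followed.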

In another assay the target is ELF1 (Homo sapiens, UniProt P32519 1-619). In short, it runs like this: as §1
Sequence of ELF1 (P32519 whole entry): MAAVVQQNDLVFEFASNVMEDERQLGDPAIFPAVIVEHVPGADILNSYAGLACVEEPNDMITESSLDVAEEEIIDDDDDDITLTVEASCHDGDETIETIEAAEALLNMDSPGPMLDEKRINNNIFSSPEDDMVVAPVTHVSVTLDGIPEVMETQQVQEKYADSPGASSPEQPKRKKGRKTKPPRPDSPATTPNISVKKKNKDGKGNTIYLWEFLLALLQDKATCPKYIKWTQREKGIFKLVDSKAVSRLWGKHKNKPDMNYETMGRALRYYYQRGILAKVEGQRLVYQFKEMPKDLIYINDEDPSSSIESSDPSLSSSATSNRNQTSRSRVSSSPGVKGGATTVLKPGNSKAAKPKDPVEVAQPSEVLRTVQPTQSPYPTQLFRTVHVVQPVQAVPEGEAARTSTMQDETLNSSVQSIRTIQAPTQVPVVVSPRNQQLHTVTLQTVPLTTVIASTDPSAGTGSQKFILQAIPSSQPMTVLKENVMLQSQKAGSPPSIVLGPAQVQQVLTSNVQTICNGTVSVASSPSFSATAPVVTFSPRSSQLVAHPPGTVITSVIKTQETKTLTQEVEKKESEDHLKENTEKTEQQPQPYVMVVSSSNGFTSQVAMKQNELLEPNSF
The next assay deals with SPI1 (Homo sapiens, UniProt P17947 1-270). In short, it runs like this:
as §1

A further assay deals with SPIB (Homo sapiens, UniProt Q01892 1-262). In a few lines: as §1
Sequence of SPIB (Q01892 whole entry): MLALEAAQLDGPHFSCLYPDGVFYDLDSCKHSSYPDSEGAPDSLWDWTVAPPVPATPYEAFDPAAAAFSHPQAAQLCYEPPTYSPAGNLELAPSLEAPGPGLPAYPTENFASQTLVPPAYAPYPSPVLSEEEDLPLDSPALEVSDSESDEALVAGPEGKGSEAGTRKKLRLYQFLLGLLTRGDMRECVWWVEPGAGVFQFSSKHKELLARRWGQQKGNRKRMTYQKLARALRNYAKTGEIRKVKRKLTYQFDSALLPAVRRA
A further assay deals with ETV5 (Homo sapiens, UniProt P41161 1-510). In short, it runs like this:
as §1

A further assay has as its target T2, SPIC (Homo sapiens, UniProt Q8N5J4 1-248).
T2 sequence: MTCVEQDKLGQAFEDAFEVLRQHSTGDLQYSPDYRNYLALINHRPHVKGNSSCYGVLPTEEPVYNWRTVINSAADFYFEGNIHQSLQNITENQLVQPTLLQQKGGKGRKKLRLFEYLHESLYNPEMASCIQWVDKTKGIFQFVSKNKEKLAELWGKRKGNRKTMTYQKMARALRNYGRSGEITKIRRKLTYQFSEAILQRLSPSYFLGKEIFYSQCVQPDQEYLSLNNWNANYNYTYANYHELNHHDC
In short, it runs like this:
as §1

A further assay concerns the target T3, ELK4 (Homo sapiens, UniProt P28324-2 1-405).
T3 sequence: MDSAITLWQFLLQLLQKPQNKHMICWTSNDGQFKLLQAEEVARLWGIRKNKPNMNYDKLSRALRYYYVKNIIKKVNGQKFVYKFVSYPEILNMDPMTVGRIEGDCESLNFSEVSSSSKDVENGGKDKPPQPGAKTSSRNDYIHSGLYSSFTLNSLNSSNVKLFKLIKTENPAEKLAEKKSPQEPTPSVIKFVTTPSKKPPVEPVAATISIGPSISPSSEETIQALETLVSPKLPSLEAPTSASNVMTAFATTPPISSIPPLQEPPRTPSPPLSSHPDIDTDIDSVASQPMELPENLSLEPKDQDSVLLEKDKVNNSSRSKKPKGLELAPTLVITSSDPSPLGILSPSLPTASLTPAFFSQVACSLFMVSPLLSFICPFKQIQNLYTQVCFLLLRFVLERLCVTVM
In a few lines:
as §1

Another assay has as its target T4, ERF (Homo sapiens, UniProt P50548 1-548).
T4 sequence: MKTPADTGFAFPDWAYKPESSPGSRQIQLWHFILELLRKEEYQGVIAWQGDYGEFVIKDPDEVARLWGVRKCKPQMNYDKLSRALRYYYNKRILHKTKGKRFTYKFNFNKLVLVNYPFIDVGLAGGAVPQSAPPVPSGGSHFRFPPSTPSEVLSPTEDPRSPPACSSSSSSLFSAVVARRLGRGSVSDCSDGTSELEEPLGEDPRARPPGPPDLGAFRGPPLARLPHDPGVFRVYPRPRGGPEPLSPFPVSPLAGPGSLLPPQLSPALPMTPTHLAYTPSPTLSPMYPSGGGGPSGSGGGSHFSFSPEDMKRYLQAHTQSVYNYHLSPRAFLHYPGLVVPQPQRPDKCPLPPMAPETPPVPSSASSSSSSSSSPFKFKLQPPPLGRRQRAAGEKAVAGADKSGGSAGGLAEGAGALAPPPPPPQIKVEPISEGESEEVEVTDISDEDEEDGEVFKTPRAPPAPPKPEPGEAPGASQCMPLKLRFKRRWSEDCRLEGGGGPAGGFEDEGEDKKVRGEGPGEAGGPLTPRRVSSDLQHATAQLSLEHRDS
In a few lines:
as §1

Another assay addresses T5, ETV3L (Homo sapiens, UniProt Q6ZN32 1-361).
T5 sequence: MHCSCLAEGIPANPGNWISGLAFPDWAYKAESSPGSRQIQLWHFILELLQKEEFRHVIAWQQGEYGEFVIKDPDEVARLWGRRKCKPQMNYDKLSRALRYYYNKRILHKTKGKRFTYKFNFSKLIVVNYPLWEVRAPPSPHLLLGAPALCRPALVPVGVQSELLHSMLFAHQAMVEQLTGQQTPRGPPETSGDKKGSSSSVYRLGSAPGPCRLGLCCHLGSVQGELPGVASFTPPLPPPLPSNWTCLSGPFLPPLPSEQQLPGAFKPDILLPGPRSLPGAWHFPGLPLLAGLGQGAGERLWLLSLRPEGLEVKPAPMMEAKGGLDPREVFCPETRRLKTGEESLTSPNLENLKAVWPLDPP
In a few lines: as §1

For the next assay, the target named is T6, ETS2 (Homo sapiens, UniProt P15036 1-469).
T6 sequence: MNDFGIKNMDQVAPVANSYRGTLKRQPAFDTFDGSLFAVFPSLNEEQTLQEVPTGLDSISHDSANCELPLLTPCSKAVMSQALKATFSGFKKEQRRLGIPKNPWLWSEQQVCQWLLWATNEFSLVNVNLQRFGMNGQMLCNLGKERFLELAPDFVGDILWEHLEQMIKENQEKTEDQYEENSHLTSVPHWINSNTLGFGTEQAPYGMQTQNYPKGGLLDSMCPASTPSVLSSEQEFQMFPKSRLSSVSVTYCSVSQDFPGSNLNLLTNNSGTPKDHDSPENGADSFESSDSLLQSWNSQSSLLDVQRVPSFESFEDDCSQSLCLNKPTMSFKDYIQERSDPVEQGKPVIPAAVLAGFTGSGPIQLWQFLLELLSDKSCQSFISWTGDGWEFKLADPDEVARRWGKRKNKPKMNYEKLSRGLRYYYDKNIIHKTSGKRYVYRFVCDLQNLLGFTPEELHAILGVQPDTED
In a few lines:
as §1

Another assay has as its target T7, SPDEF (Homo sapiens, UniProt O95238 1-335).
T7 sequence: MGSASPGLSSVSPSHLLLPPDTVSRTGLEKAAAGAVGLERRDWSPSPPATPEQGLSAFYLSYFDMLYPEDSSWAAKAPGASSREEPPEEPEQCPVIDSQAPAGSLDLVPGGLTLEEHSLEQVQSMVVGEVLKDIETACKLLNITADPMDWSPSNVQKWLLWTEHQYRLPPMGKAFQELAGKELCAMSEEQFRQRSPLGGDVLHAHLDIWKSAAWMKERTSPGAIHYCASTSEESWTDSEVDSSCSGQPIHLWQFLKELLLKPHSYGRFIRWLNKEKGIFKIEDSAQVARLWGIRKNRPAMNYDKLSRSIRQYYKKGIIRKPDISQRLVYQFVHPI
In short, it runs like this: as §1

Another assay addresses T8, ETV3 (Homo sapiens, UniProt P41162-2 1-143).
T8 sequence: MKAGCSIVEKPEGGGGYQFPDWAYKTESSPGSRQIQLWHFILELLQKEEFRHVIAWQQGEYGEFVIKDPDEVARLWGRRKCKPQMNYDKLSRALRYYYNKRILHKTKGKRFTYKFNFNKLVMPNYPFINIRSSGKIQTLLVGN
In short, it runs like this: as §1

Another assay concerns the target ETV6 (Homo sapiens, UniProt P41212 1-452). In short, it runs like this: as §1

Sequence of ETV5 (P41161 whole entry): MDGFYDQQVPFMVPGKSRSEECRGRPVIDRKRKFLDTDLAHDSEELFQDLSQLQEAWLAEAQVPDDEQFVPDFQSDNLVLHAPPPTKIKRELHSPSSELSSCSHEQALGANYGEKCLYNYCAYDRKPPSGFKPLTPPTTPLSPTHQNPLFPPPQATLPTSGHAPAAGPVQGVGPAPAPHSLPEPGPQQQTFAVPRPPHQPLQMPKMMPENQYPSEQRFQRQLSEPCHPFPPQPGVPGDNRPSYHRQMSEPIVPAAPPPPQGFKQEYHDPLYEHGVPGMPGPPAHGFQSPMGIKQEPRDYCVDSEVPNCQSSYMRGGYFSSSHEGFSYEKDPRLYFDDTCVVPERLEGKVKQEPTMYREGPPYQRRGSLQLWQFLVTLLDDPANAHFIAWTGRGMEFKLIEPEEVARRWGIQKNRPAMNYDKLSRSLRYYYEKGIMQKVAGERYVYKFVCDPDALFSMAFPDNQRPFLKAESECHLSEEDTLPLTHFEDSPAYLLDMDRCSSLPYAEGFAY
Sequence of ETV6 (P41212 whole entry): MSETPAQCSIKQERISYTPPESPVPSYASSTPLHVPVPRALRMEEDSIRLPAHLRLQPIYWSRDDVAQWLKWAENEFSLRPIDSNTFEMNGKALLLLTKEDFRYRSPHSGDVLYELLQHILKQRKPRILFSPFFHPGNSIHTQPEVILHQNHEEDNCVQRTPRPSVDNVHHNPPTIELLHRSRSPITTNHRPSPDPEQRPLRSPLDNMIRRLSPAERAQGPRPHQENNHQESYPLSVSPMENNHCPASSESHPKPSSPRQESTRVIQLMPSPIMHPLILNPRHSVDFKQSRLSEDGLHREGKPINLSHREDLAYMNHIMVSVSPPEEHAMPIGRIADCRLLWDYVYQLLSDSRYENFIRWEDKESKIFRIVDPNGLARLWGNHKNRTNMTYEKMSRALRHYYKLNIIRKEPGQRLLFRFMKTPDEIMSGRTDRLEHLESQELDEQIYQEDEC

Take GTGCCT: the binding signal with ELK1 is 1.05 fold enrichment (6-mer frequency, TF over GST control); with ELF1 it was 1.02 fold enrichment (6-mer frequency, TF over GST control); in the assay with SPI1, 1.15 fold enrichment (6-mer frequency, TF over GST control); with SPIB it was 1.05 fold enrichment (6-mer frequency, TF over GST control); in the assay with ETV5, 1.07 fold enrichment (6-mer frequency, TF over GST control); with SPIC, 1.2 fold enrichment (6-mer frequency, TF over GST control). In addition, the binding signal with ELK4 is 1.16 fold enrichment (6-mer frequency, TF over GST control); with ERF it was 1.07 fold enrichment (6-mer frequency, TF over GST control); with ETV3L, 1.17 fold enrichment (6-mer frequency, TF over GST control); in the assay with ETS2 it was 1.06 fold enrichment (6-mer frequency, TF over GST control); with SPDEF, 1.02 fold enrichment (6-mer frequency, TF over GST control); with ETV3 it was 1.07 fold enrichment (6-mer frequency, TF over GST control). In addition, the binding signal with ETV6 was 1.02 fold enrichment (6-mer frequency, TF over GST control).

The values are drawn from PMC7862700, “An all-to-all approach to the identification of sequence-specific readers for epigenetic DNA modifications on cytosine”.
